Outcome and AC50 data for 16 compounds are collected here from PubChem BioAssay (EPA / NIEHS).

Calls of active or inactive are those of the source. How the source made its calls: active means hit-call score of the fitted dose curve at least 0.9, where 1 is the maximum; inactive means score below 0.9.

Assay [1] is described as follows: CCTE_Shafer_MEA_acute_per_burst_spike_number_mean: CCTE's Neural Acute Assay for Average Number of Spikes Per Burst, Shafer Lab (AID 2284015).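 Further: hits are decreases in mean spikes per burst versus baseline.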 A digest of the protocol: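 Primary rat cortical neurons on 48-well MEA plates, treated on DIV 13 or 15 at 0.03-40 uM. Spontaneous activity recorded 40 min before and 40 min after compound at 37 C; percent change in mean spikes per single-electrode burst per well, fitted in the loss direction versus DMSO.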

Assay [2] in a line: CCTE_Shafer_MEA_acute_burst_percentage_mean: CCTE's Neural Acute Assay for Percentage of Spikes in a Burst, Shafer Lab (AID 2284017).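 On AC50: curve fitted for loss of signal so potency reflects decreased burst percentage.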 A digest of the protocol: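 Primary rat cortical neurons on 16-electrode MEA wells; 40 min baseline recorded at DIV 13 or 15, then 40 min after compound (0.03-40 uM) at 37 C. Well-mean fraction of spikes in single-electrode bursts; percent change from baseline, DMSO as negative control.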

The nature of assay [3]: CCTE_Shafer_MEA_acute_burst_percentage_std: CCTE's Neural Acute Assay for Standard Deviation of Burst Percentage, Shafer Lab (AID 2284018).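 Further: fitted in the negative direction so actives lower burst percentage SD.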 In short, it runs like this: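 Value is percent change from baseline in the across-electrode SD of spikes-in-bursts percentage, wells with >/= 10 active electrodes. Acute 40-min exposure to 0.03-40 uM on DIV 13 or 15 rat cortical cultures, recorded at 37 C after 40-min baseline.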

Assay [4] in a line: CCTE_Shafer_MEA_acute_per_network_burst_spike_number_mean: CCTE's Neural Acute Assay for Average Number of Spikes in a Network Burst, Shafer Lab (AID 2284019).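 On AC50: curve fitted for loss of signal so actives reduce spikes per network burst.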 In short, it runs like this: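 Read-out is mean spike count per network burst, taken as percent change between a 40-min pre-exposure and a 40-min post-exposure recording per well. Rat primary cortical neurons on MEAs at 37 C, DIV 13 or 15; compounds at 0.03-40 uM.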

Assay [5] is described as follows: CCTE_Shafer_MEA_acute_per_network_burst_spike_number_std: CCTE's Neural Acute Assay for Standard Deviation of Number of Spikes in a Network Burst, Shafer Lab (AID 2284020).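 Further: fitted for decrease in spike-number SD versus DMSO so actives lower it.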 A digest of the protocol: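 Spontaneous network activity of primary rat cortical neurons is recorded extracellularly before and after a 40-min compound exposure (0.03-40 uM) at 37 C. The endpoint is the well's percent change in burst spike-number SD.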

The nature of assay [6]: CCTE_Shafer_MEA_acute_per_network_burst_electrodes_number_mean: CCTE's Neural Acute Assay for Mean Number of Electrodes in a Network Burst, Shafer Lab (AID 2284021).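 Further: curves fitted for decreases only so hits reduce electrodes per burst.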 A digest of the protocol:
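Percent change from baseline was computed as mean electrode count per network burst, comparing 40 min recordings before and during compound (0.03-40 uM) exposure. Cultures were rat cortical neurons at DIV 13 or 15, recorded on MEAs at 37 C with an adaptive 8x rms threshold.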

Assay [7] is described as follows: CCTE_Shafer_MEA_acute_network_burst_percentage: CCTE's Neural Acute Assay for Percentage of Network Bursts, Shafer Lab (AID 2284022).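 Further: curves fitted for loss so actives lower network burst percentage.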 A digest of the protocol:
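Network burst percentage (spikes in network bursts divided by total spikes) recorded at 37 C over 40 min baseline and 40 min after compound, 0.03-40 uM, in rat cortical cultures at DIV 13 or 15. Analysed as percent change from baseline versus DMSO.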

Assay [8] is described as follows: CCTE_Shafer_MEA_acute_cross_correlation_area: CCTE's Neural Acute Assay for Area of Cross Correlation, Shafer Lab (AID 2284024).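 Further: area under pooled inter-electrode spike cross-correlation near zero lag as percent change from own baseline; curves fitted for loss of cross-correlation area so actives lower synchrony.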 In short, it runs like this:
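Percent change in well-wide cross-correlation area (window around zero lag) between 40 min baseline and 40 min post-compound recordings, 37 C; rat cortical cultures on MEA at DIV 13 or 15, dosed 0.03-40 uM, wells needing >/= 10 active electrodes.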

Assay [9] is described as follows: CCTE_Shafer_MEA_acute_cross_correlation_HWHM: CCTE's Neural Acute Assay for Cross Correlation at Half Width at Half Maximum, Shafer Lab (AID 2284026).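 Further: percent change per well from pre-dose baseline in spike cross-correlogram half width; hits are a decrease in cross-correlogram half width relative to DMSO.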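 On Outcome: spontaneous network firing of rat primary cortical neurons on multiwell microelectrode arrays.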 A digest of the protocol:
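Per-well percent change in cross-correlogram half width at half maximum, derived from 40-min recordings before and after compound (0.03-40 uM) at 37 C. Cultures were rat cortical neurons, DIV 13 or 15, with adaptive spike detection at 8x rms.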

Assay [10] is described as follows: CCTE_Shafer_MEA_acute_synchrony_index: CCTE's Neural Acute Assay for Synchrony, Shafer Lab (AID 2284027).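 Further: network synchrony index of spontaneous spiking in primary rat cortical neurons on MEAs; fitted for loss of signal so actives lower synchrony relative to DMSO.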 In short, it runs like this: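 Primary rat cortical neurons on 16-electrode MEA wells were recorded 40 min at baseline (DIV 13 or 15) and 40 min after compound (0.03-40 uM) at 37 C. Synchrony index (0-1) expressed as percent change from baseline, versus DMSO.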

In the case of `COCCOCCO`, the compound was classed as inactive in assay [1], in assay [2], in assay [3], in assay [4], in assay [5] and in [6]. Moreover, the compound was called inactive in assay [7], in assay [8], in assay [9] and in assay [10].

For `CC(Cl)(Cl)C(=O)O`, the call in [1], in [2], in [3], in assay [4], in assay [5] and in assay [6] was inactive. Further, the call in assay [7], in [8], in [9] and in assay [10] was inactive.

For `COP(=O)(CCC(=O)NCO)OC`, the half-maximal activity concentration (AC50) in [1] was 0.145 µM (active). Further, the compound was classed as inactive in [2], in assay [3], in assay [4], in assay [5], in [6] and in assay [7]. Besides, the compound was called inactive in assay [8], in assay [9] and in [10].

`Nc1ccc2ccccc2c1`: the compound was called inactive in assay [1], in assay [2], in [3], in assay [4], in [5] and in assay [6]. For the same compound, the compound was called inactive in assay [7], in [8], in assay [9] and in assay [10].

For `Cc1ccc(N)cc1N`, the call in [1], in assay [2], in assay [3], in assay [4], in [5] and in [6] was inactive. Moreover, the compound was called inactive in [7], in assay [8], in assay [9] and in assay [10].

In the case of `CCC1(c2ccccc2)C(=O)N=C(O)NC1=O` (centres undefined), the compound was classed as inactive in assay [1], in assay [2], in assay [3], in assay [4], in assay [5] and in [6]. Moreover, the call in assay [7], in assay [8], in assay [9] and in assay [10] was inactive.

For `CCOP(=S)(Oc1ccc([N+](=O)[O-])cc1)c1ccccc1` (centres undefined), the compound was called inactive in assay [1], in assay [2], in assay [3], in assay [4], in assay [5] and in [6]. The compound was called inactive in [7], in assay [8], in assay [9] and in [10].

In the case of `O=C(O)C1C(C(=O)O)C2(Cl)C(Cl)=C(Cl)C1(Cl)C2(Cl)Cl` (centres undefined), the outcome in assay [1], in assay [2], in [3], in assay [4], in [5] and in [6] was inactive. Besides, the outcome in assay [7], in assay [8], in assay [9] and in assay [10] was inactive.

For the compound `[N-]=[N+]=[N-]`, the compound was classed as inactive in assay [1], in [2], in assay [3], in [4], in [5] and in [6]. For the same compound, the call in assay [7], in [8], in assay [9] and in [10] was inactive.

As to `ClC1=C(Cl)C2(Cl)C3C(Cl)C(Cl)CC3C1(Cl)C2(Cl)Cl` (centres undefined), the compound was called inactive in [1], in assay [3], in assay [5], in assay [6] and in assay [8]. The half-maximal activity concentration (AC50) in assay [2] was 0.29 µM (active); in assay [4] it was 0.309 µM (active); in assay [7], 33.8 µM (active); in [9] it was 4.29 µM (active); in assay [10], 0.283 µM (active).

Take `CC(C)(C)c1ccccc1OP(=O)(Oc1ccccc1)Oc1ccccc1`: the AC50 in assay [1] was 7.23 µM (active); in assay [2], 6.79 µM (active); in assay [3], 5 µM (active); in [5], 5 µM (active); in assay [6] it was 5 µM (active); in assay [7], 7.61 µM (active). Further, the AC50 in assay [9] is 8.14 µM (active); in assay [10], 6.97 µM (active). Moreover, the result in assay [4] and in assay [8] was inactive.

Regarding `CCC(C)(C)c1ccc(O)cc1`, the result in assay [1], in [3], in [4], in [7] and in assay [8] was inactive. Moreover, the AC50 in assay [2] was 9.06 µM (active); in assay [5], 8.27 µM (active); in assay [9], 9.35 µM (active); in [10], 8.24 µM (active).

Regarding `CCCCC(CC)COP(=O)(Oc1ccccc1)Oc1ccccc1` (centres undefined), the call in assay [1], in assay [4], in assay [5], in assay [6], in assay [7] and in assay [8] was inactive. The AC50 is 23.7 µM (active) in [2], 15 µM (active) in assay [3], 10.3 µM (active) in assay [9] and 22.1 µM (active) in assay [10].

For the compound `CCOc1ccc(C(C)(C)COCc2cccc(Oc3ccccc3)c2)cc1`, the compound was called inactive in [1], in [3], in [4], in assay [5], in assay [6] and in assay [8]. Also, the result in assay [9] was inactive. Besides, the AC50 in [2] is 25.4 µM (active); in assay [7], 23.8 µM (active); in [10], 28.1 µM (active).

With `ClC(Cl)(Cl)c1ccccc1`, the call in [1], in assay [2], in [3], in [4], in assay [5] and in assay [6] was inactive. The result in [7], in [8], in assay [9] and in assay [10] was inactive.

For the compound `c1ccc2c(c1)Nc1ccccc1S2`, the outcome in assay [1], in [3], in [4] and in [8] was inactive. The AC50 in assay [2] was 25.8 µM (active); in [5] it was 27.3 µM (active); in [6] it was 7.45 µM (active); in assay [7] it was 20 µM (active); in [9], 36.9 µM (active); in [10], 20 µM (active).
